Test system: T1, RSK2(Kin.Dom.1-N-terminal)
T1 construct: gene RPS6KA3
Details: concentration: 1 μM, replicates: in singlicate; n = 1
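Also: KINOMEscan kinase panel screen.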

| Compound | %Inh [%] |
| --- | --- |
| Cc1cccc(Nc2nc(N[C@H]3CCNC3)ncc2C(N)=O)c1.Cl [GSK2197149] | 31 |
| O=C(Nc1ccccc1F)NC1CCN(c2ccnc(Nc3ccc(F)cc3)n2)CC1 [GSK1379800] | 0 |
| CN(C)S(=O)(=O)c1cc(-c2ccc3nccc(-c4cccc(S(N)(=O)=O)c4)c3c2)cnc1N [GSK1669921] | 21 |
| COc1ccc(CNC(=O)NC2CCN(c3ccnc(Nc4ccc(F)cc4)n3)CC2)cc1 [GSK1379788] | 0 |
| Cl.Cl.NCC(C(=O)Nc1cc(Br)c(-c2ccnc3[nH]ccc23)s1)c1ccccc1 (stereo not shown) [GSK1269851] | 24 |
| COC(=O)Nc1nc2ccc(Oc3ccc(NC(=O)Nc4cc(C(F)(F)F)ccc4F)cc3)cc2n1C.Cl [GW692089] | 40 |
| Nc1ncc(-c2cccnc2)c2scc(-c3ccc4c(c3)CCN4C(=O)Cc3ccccc3)c12 [GSK683281] | 0 |
| Cc1ccc(C(=O)Nc2ccc(Nc3ccnc4cc(-c5nccs5)ccc34)cc2O)cc1.Cl [GW494702] | 0 |
| Cn1cc(-c2[nH]c3cc(NC(=O)[C@H](N)C4CCCCC4)cc4c3c2C=NNC4=O)cn1 | 85 |
| CCc1ccc(-c2ccc3c(c2)-c2c(cnn2C)S(=O)(=O)N3C)cc1 | 0 |
| Nc1ncc(-c2ccc3nccc(-c4ccncc4)c3c2)cc1S(=O)(=O)N1CCOCC1 [GSK1627798] | 0 |
| O=C(Nc1n[nH]c2nc(-c3ccc(O)cc3)ccc12)C1CC1 [SB-710363] | 52 |
| O=C(O)C(F)(F)F.O=C(O)C(F)(F)F.O=c1[nH]ccc2nc(N[C@@H]3CCCNC3)nc(Nc3ccc(S(=O)(=O)N4CCOCC4)cc3)c12 [GSK2177277] | 99.7 |
| COc1cccc(NC(=O)NC2CCN(c3ccnc(Nc4cc(OC)c(OC)c(OC)c4)n3)C2)c1 (stereo not shown) [GSK1379763] | 0 |
| CCS(=O)(=O)c1ccc(OC)c(Nc2nccc(-c3c(-c4cccc(NC(=O)c5c(F)cccc5F)c4)nn4ncccc34)n2)c1 [GSK326180] | 0 |
| COC(=O)Nc1nc2cc(Oc3ccc(NC(=O)Nc4cc(C(F)(F)F)ccc4F)cn3)ccc2[nH]1.Cl.Cl [GW681170] | 0 |
| COc1cc(Nc2nccc(N3CCC(NC(=O)Nc4cccc(C(C)=O)c4)C3)n2)cc(OC)c1OC (stereo not shown) [GSK1379753] | 10 |
| COc1cc(Nc2nccc(-c3c(-c4cccc(NC(=O)c5c(F)cccc5F)c4)nn4ccccc34)n2)cc(OC)c1OC [GSK323521] | 32 |
| Cl.Cl.NCC(NC(=O)c1cc(-c2ccccc2)c(-c2ccnc3[nH]ccc23)s1)c1ccccc1 (stereo not shown) [GSK1321561] | 14 |

| Compound | %Inh [%] |
| --- | --- |
| Cl.c1ccc(-c2ccc3c(Nc4ccc5[nH]ncc5c4)ccnc3c2)nc1 [GW440137] | 0 |
| CCn1c(-c2nonc2N)nc2c(C#CC(C)(C)O)ncc(OCCCCN)c21.O=C(O)C(F)(F)F.O=C(O)C(F)(F)F [GSK507274] | 19 |
| CN1CCN(CCCNc2nccc(-c3c(-c4ccc(F)cc4)nn4cc(C(F)(F)F)ccc34)n2)CC1 [GW621581] | 0 |
| Cl.Cl.NCC(NCc1ccc(-c2ccnc3[nH]ccc23)s1)c1ccccc1 (stereo not shown) [GSK1321565] | 36 |
| COc1cc(Nc2ncc3c(C)nc(-c4cc5ccccc5[nH]4)n3n2)cc(OC)c1OC [GW869516] | 49 |
| Nc1ncnc2c1nc(-c1ccccc1)n2-c1ccccc1 [SKF-97293] | 40 |
| O=C(Nc1cccc(-c2nn3ccccc3c2-c2ccnc(Nc3cccc(C(F)(F)F)c3)n2)c1)c1c(F)cccc1F [GSK292658] | 3 |
| CCCCc1nn2ncccc2c1-c1ccnc(Nc2ccc(N3CCN(C)CC3)cc2)n1 [GW684941] | 71 |
| Fc1ccc(-c2ncn(C3CCNCC3)c2-c2ccnc(Oc3ccc(-c4ccccc4)cc3)n2)cc1 [SB-245391] | 34 |
| FC(F)(F)c1ccc(/C=C/c2cncnc2Nc2ccc3[nH]c(Cc4ccccc4)nc3c2)cc1 [GW709199] | 11 |
| CC(=O)N1CCN(c2ccc(Nc3nccc(-c4sc(C(C)C)nc4-c4cccc(NS(=O)(=O)c5cccc(Cl)c5)c4)n3)cn2)CC1 [GSK1660437] | 0 |
| CC(=O)Nc1nc2cnc(Nc3cc(NC(=O)c4cccc(C5(C#N)CC5)c4Cl)ccc3C)nc2s1 | 0 |
| NCCCC(NC(=O)c1cc(Br)c(-c2ccnc3[nH]ccc23)s1)c1ccccc1.O=C(O)C(F)(F)F.O=C(O)C(F)(F)F (stereo not shown) [GSK1287544] | 29 |
| CN(C)Cc1ccc(-c2ccc3c(Nc4ccc(Oc5ccccn5)cc4)ccnc3c2)o1 [GW567148] | 1 |
| Cn1cc(-c2ccc3c(c2)CCN3C(=O)Cc2cccc(Cl)c2)c2c(N)ncnc21 [GSK2606590] | 1 |
| O=c1[nH]cc(-c2ccc(N3CCOCC3)cc2)c2sc(-c3cn[nH]c3)cc12 [GSK2276055] | 23 |
| CN1CCN(Cc2cccc(-c3ccc4c(Nc5ccc(Oc6ccccc6)cc5)ccnc4c3)c2)CC1 [GW578342] | 0 |
| COc1cccc(-c2ccc3c(NC(=O)C4CC4)n[nH]c3n2)c1 [SB-710903] | 0 |

Reference: PMC5540273 (PLoS ONE, 2017)
